# Measurements from the supplement of paper PMC3545927.
# Some of the results follow. The true hit rate is not given.
# Target: furin, P09958
# Test: furin cleavage Z-score vs untreated control; higher = more cleavage, active = 3.5 or more, inactive = 1 or less, 8 variable residues between constant flanks
# Procedure: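 Multiplexed peptide-cDNA fusion cleavage assay. 8-mer variable peptides flanked by constant Cys-Ala (N-term) and Ala-Gly-Asn-Ala-Ser-Ala-Ser-Ala (C-term) and conjugated to a cDNA oligonucleotide were bead-immobilised via the N-terminus. They were treated with purified furin at a 1:10 enzyme:substrate ratio in 50 mM HEPES pH 7.5, 1 mM CaCl2, 100 mM NaCl for 7.5, 15 or 30 min. Released cDNA was counted by next-generation sequencing, and log counts versus no-furin controls were lowess-adjusted and converted to robust Z-scores.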
# Sequence of furin, P09958 (P09958 whole entry): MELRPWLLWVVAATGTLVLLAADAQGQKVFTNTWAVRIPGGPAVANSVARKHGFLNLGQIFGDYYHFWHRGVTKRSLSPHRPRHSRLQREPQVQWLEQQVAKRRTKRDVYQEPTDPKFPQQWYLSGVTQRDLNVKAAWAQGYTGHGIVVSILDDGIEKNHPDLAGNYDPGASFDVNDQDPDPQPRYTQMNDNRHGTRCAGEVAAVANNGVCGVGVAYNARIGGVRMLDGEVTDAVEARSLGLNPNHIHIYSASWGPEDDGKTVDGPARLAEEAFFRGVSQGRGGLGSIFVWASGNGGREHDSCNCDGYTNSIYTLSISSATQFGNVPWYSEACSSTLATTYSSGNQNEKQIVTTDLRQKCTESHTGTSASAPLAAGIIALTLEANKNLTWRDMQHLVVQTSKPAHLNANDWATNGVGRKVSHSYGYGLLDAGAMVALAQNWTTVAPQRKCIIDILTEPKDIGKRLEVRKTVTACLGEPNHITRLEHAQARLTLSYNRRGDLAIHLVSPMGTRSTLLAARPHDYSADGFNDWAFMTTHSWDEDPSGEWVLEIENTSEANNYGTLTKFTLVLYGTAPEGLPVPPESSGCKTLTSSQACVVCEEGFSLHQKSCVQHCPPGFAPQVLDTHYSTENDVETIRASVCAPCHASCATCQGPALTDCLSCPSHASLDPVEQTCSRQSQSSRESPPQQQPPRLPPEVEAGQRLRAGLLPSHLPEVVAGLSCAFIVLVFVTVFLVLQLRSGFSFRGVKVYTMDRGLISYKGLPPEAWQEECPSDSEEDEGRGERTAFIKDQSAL
Sequence,furin cleavage Z-score (7.5 min),furin cleavage Z-score (15 min),furin cleavage Z-score (30 min)
CAEMVTSTWVAGNASASA [HC2166],-0.179 (inactive),0.272 (inactive),-0.181 (inactive)
CACSGGAYDIAGNASASA [HC813],-0.539 (inactive),-1.15 (inactive),0.556 (inactive)
CAVVLLLFAGAGNASASA [HC347],-2.22 (inactive),0.376 (inactive),-0.682 (inactive)
CALLADARVCAGNASASA [HC523],0.91 (inactive),-0.28 (inactive),-1.13 (inactive)
CALAARKRRQAGNASASA [FS-604],12.2 (active),12.1 (active),10 (active)
CALLARDRRQAGNASASA [FS-1025],6.87 (active),9.4 (active),7.76 (active)
CAPPRRKRRQAGNASASA [FS-71],8.73 (active),9.48 (active),8.32 (active)
CALLQTASRQAGNASASA [HC1028],0.222 (inactive),0.569 (inactive),0.432 (inactive)
CALAALAAYCAGNASASA [HC994],0.554 (inactive),1.14,0.545 (inactive)
CAHGLSAFSLAGNASASA [HC1604],0.973 (inactive),0.919 (inactive),1.37
CAVVYCSMSYAGNASASA [HC2029],-0.409 (inactive),-0.331 (inactive),0.819 (inactive)
CASTEDLVNLAGNASASA [HC1098],0.352 (inactive),-0.11 (inactive),-0.537 (inactive)
CAVVCCEMSYAGNASASA [HC113],1.04,-0.157 (inactive),2.06
CAKGYRGKRAAGNASASA [FS-448],9.98 (active),9.64 (active),8.26 (active)
CAAKQRGKRAAGNASASA [FS-578],7.85 (active),6.99 (active),6.51 (active)
CAEFKRCWKGAGNASASA [FS-2859],-0.792 (inactive),0.463 (inactive),-0.89 (inactive)
CAATPRPRRSAGNASASA [FS-980],11.1 (active),11.2 (active),7.55 (active)
CAPLPRPRRSAGNASASA [FS-473],6.49 (active),5.07 (active),4.07 (active)
CALCARPRRSAGNASASA [FS-348],10.1 (active),10.4 (active),9.44 (active)
CAQPPRPFRSAGNASASA [FS-704],-0.352 (inactive),1.58,-0.0165 (inactive)
CAPRDRPRRSAGNASASA [FS-1384],12.7 (active),13.7 (active),10.6 (active)
CAEVVTDTWVAGNASASA [HC152],-0.985 (inactive),0.416 (inactive),-1.25 (inactive)

Sequence,furin cleavage Z-score (7.5 min),furin cleavage Z-score (15 min),furin cleavage Z-score (30 min)
CATTPCHGSWAGNASASA [HC69],1.47,0.142 (inactive),1.5
CARLVRPRRSAGNASASA [FS-952],13.4 (active),14.2 (active),10.3 (active)
CAGTWRPRRSAGNASASA [FS-660],10.9 (active),11.6 (active),7.85 (active)
CAEVPCHRPAAGNASASA [HC2403],-1.55 (inactive),0.357 (inactive),-0.33 (inactive)
CAEVWCHRPSAGNASASA [HC2348],0.218 (inactive),0.0316 (inactive),0.64 (inactive)
CALIRLKPTLAGNASASA [HC966],-1.19 (inactive),-1.25 (inactive),0.404 (inactive)
CAFQYSPGQRAGNASASA [HC1467],-0.221 (inactive),-0.464 (inactive),-2.47 (inactive)
CAYDTRCFDSAGNASASA [HC1480],-1.56 (inactive),0.436 (inactive),0.927 (inactive)
CAYRRRPPRSAGNASASA [FS-111],1.85,1.04,0.965 (inactive)
CAYRRRRSRSAGNASASA [FS-1296],7.22 (active),8.22 (active),6.95 (active)
CAYRYRRRRSAGNASASA [FS-1440],4.89 (active),5.22 (active),3.7 (active)
CARYQRRSRSAGNASASA [FS-1655],7.45 (active),7.54 (active),8.29 (active)
CAYRKRQCRSAGNASASA [FS-393],5.64 (active),5.62 (active),3.16
CATTPISGSWAGNASASA [HC45],-0.899 (inactive),-0.739 (inactive),-0.823 (inactive)
CASLPCSAHLAGNASASA [HC2485],-0.663 (inactive),0.376 (inactive),0.512 (inactive)
CAMRECSQHLAGNASASA [HC1693],-1.86 (inactive),1.41,0.442 (inactive)
CASLEVVTSTAGNASASA [HC2277],-0.584 (inactive),-0.0293 (inactive),0.688 (inactive)
CAYIPRILGPAGNASASA [FS-1875],-0.849 (inactive),-0.994 (inactive),-2.27 (inactive)
CAEVVTSTSVAGNASASA [HC2237],0.559 (inactive),-1.07 (inactive),-1.09 (inactive)
CARYIRSERSAGNASASA [FS-1611],6.49 (active),8.32 (active),8.42 (active)
CATRKTSERSAGNASASA [HC185],0.0798 (inactive),1.75,1.32
CATTLCSGSWAGNASASA [HC1865],-0.162 (inactive),-0.533 (inactive),0.486 (inactive)
